Consider six molecules from the supplement of paper PMC10105736.

A number with no mark means an inactive call.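 How the source made its calls: active = MAPPIT score above the 99th percentile of random reference set scores in the same batch; inactive = at or below it.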

Assay in all cases: MAPPIT interaction score (arbitrary units); higher = stronger binary interaction signal, active = hit call of the paper
Test [1] has as its target htl. The note with it: MAPPIT configuration: N-N; pair source set: RRS.
For test [2], the target named is gus. To be noted: MAPPIT configuration: N-N; pair source set: Finley_Y2H.
Test [3] deals with ihog. The note with it: pair source set: Lit-BM-16.
The target of test [4] is hid. To be noted: pair source set: RRS.
The target in test [5] is isoQC. The note with it: MAPPIT configuration: N-N; pair source set: DPIM.
The target in test [6] is ix. The note with it: pair source set: Lit-BM-16.
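Further: HEK293T cells with Epo stimulation, STAT-responsive firefly luciferase reporter, fold induction versus unstimulated cells divided by the larger fold induction of two negative controls lacking either bait or prey.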

B1: Uba5 (protein)
chain: MSHAIDELQAIIADLKTELETEPKSSGGVASNSRLARDRIDRMSAEVVDSNPYSRLMALQRMNIVKDYERIRYKAVAIVGVGGVGSVTADMLTRCGIGKLILFDYDKVELANMNRLFFTPDQAGLSKVAAAAATLSFINPDVEIETHNYNITTVENFDRFLDTISQGGRIAGQPVDLVLSCVDNFEARMAINAACNERNLNWFESGVSENAVSGHIQFIRPGDTACFACAPPLVVAENIDEKTLKREGVCAASLPTTMGITAGFLVQNALKYLLNFGEVSDYLGYNALSDFFPKMTLKPNPQCDDRNCLVRQKEFQARPKPVLIEEKAVSEEPLHATNEWGIELVAEDAPESNTTPAETPVMGEGLRLAYEAPEKSSETSEETVSAATADETSLEDLMAQMKSM
Take B1: the MAPPIT interaction score in test [1] is 0.0658.

B2: Sirt2 (protein)
chain: MDKVRRFFANTLHLGGSSDAKEEVKVEKVIPDLSFDGFAEHWRVHGFRKIVTMVGAGISTSAGIPDFRSPGSGLYSNLKKYELPHPTAIFDLDYFEKNPAPFFALAKELYPGSFIPTPAHYFIRLLNDKGLLQRHYTQNIDTLDRLTGLPEDKIIEAHGSFHTNHCIKCRKEYDMDWMKAEIFADRLPKCQKCQGVVKPDIVFFGENLPKRFYSSPEEDFQDCDLLIIMGTSLEVQPFASLVWRPGPRCIRLLINRDAVGQASCVLFMDPNTRSLLFDKPNNTRDVAFLGDCDAGVMALAKALGWDQELQQLITSERKKLSGSQNSEELQQGKEKPQSDPDKMTSGDRDKKDASL
For the molecule B2, the MAPPIT interaction score in test [2] was -0.0617.

B3: ihog (protein)
chain: MTLLTSSLLLFSLLTSRLEAIPVLEKSPAHPAHSAHPAHPAHPAHPAHPSPGVRILRAPESLVAPLGDEVVLECETSLQPERFEWSHRSSRSPGAGFKYLKTGTAKANVSQEAAISRLRVLVRPDTLGEYRCVGWFGPLVVTSTIARLELASTSLVDAQESESPLQWRVSAGNSVLWSCGQQVQSNPSASWSYYRNGVEIKPEFIGTNGNLFLSNVSSESSGSYSCQATNPASGERIQLPGSLQLQVTPEQRSESKSPHLLRGQPSSQEITIREGSSLLLLCPGVGSPPPTVVWSSPDVVGAVKNKRSKVFGHALEISNTRVNDAGTYICFQDNGVRPALEHYIKVHVEQPPQIVRPPWADLTNEGDRLKLECKATGVPTPEIYWLLNGHSSIDDSEAELSNNFLILHSVLKRHAGYVQCFARNRLGEHSAGTLLQVNPKQIQEPRESGGTHRPKPNQGSRQKQMYPPTPPNVTRLSDESVMLRWMVPRNDGLPIVIFKVQYRMVGKRKNWQTTNDNIPYGKPKWNSELGKSFTASVTDLKPQHTYRFRILAVYSNNDNKESNTSAKFYLQPGAALDPMPVPELLEIEEYSETAVVLHWSLASDADEHLITGYYAYYRPSSSAGEYFKATIEGAHARSFKIAPLETATMYEFKLQSFSAASASEFSALKQGRTQRPKTSTTEEPTLQMGDRDTTTPSHNETFNMSPMLTGTIGGGAVLILLLISTCFCVCRRRNSRSRGNNPNKPRMAELRDDFVPLGNCSPTKQRQRTRHIHITLNPLAQQQQQALEEKNDTDQDAPYYQRPSSYDYDPTLRRMSSSSLRRSQRTLERAGGSNGSNNGNNNNLNQSAEAGSIENPGKPGRVLMKRPRLSSRSENLSSGSLNSVGV
On to B3, for which the MAPPIT interaction score is -0.576 in test [3] (MAPPIT configuration: N-C) and -0.268 in test [3] (MAPPIT configuration: N-N).

B4: sesB (protein)
chain: MGNISASITSQSKMGKDFDAVGFVKDFAAGGISAAVSKTAVAPIERVKLLLQVQHISKQISPDKQYKGMVDCFIRIPKEQGFSSFWRGNLANVIRYFPTQALNFAFKDKYKQVFLGGVDKNTQFWRYFAGNLASGGAAGATSLCFVYPLDFARTRLAADTGKGGQREFTGLGNCLTKIFKSDGIVGLYRGFGVSVQGIIIYRAAYFGFYDTARGMLPDPKNTPIYISWAIAQVVTTVAGIVSYPFDTVRRRMMMQSGRKATEVIYKNTLHCWATIAKQEGTGAFFKGAFSNILRGTGGAFVLVLYDEIKKVL
As for B4, the MAPPIT interaction score is 0.0222 in test [4] (MAPPIT configuration: N-C) and -0.106 in test [4] (MAPPIT configuration: N-N).

B5: fd59A (protein)
chain: MHTSTDPMHTLHDSVSLSPPLIKSSRGGSSIGNGIGCSASSRTAAADAMSMGCDDSDIEPSSMGGSGAAGGNGDGSGSSGGPLVKPPYSYIALITMAILQSPHKKLTLSGICDFIMSRFPYYKDKFPAWQNSIRHNLSLNDCFIKVPREPGNPGKGNFWTLDPLAEDMFDNGSFLRRRKRYKRAPTMQRFSFPAVFGTLSPFWIRKPVPLVPVHFNVPNFNGSREFDVVHNPADVFDSALRADKKFNFFANAEASFYQGSQSGDKFDRLPFMNRGRGADVLDALPHSSGSGGGVGGGSESSRGSKYKSPYAFDVATVASAAGIPGHRDYAERLSAGGGYMDLNVYNDDADTEADAEAEGDDDSCEDKIDVESGNEQEDSHISDSVDSACTNRLDAPPEALIFEASAEASDSSPRRRFDSEPLVLRTSKQSSAKDFRIETLIGHHLHRGGSQEETSD
For the molecule B5, in test [5], the MAPPIT interaction score is 0.602.

B6: MED8 (protein)
chain: MQRDEKLFELTLDTVLQRLNDLKLAVLSMIQKLELEYETINWPTFLDNFAIISSHLTGLTKILAKEQCPPLRNRTVLPLLVSMDRDDTLINITEGRVPVFSHDIVPDYLRTRPDPITEQKMLQNEQKAANLTNDAAMKQVTQYNKVVSHVLDMVSKAREEWEIESSSRTGIQQTSSMADTQLLVAAVGMGKGLKLTNYGPGPGMMVPPSIRAPSPMGGPAMSPGNVQQQLGKAPSAVKTNIKSANQVHPFSR
Consider B6, for which the MAPPIT interaction score was 3.01 in test [6] (MAPPIT configuration: N-C) and 2.19 in test [6] (MAPPIT configuration: N-N).
